# In PubChem BioAssay (NCATS):
# Records with an inconclusive call do not appear. Unmarked numbers belong to inactive results. Calls come from the whole dose curve; as a rule, active = well fitted curve in either direction with a large enough effect (not every such curve was filed as active); inconclusive = small, poorly fitted or top-dose-only effect, or another doubt; inactive = flat fitted curve, though single readings scatter.
# Experiment: AP1 Signaling Pathway (AID 357)
# Conditions: ME-180 AP-1-bla reporter, EGF-induced, beta-lactamase ratio, 5 h; at 17.2 µM (top of the series) unless noted
# In short: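 ME-180 cells with beta-lactamase reporter under AP-1 response element, stimulated with EC50 EGF; compounds tested in titration series, 5 h at 37 °C. CCF4 substrate added 2.5 h at room temperature; 460/530 nm emission ratio gave %activity and AC50.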
# % is set by controls: 0 for no effect and ±100 for the full control effect.
row,SMILES,"activity change, negative = inhibition [%]"
1,CC(C)OC(=O)c1nn2c(C(F)(F)F)cc(-c3ccc(Br)o3)nc2c1Br,-6.76
2,Cc1cc(Nc2ccc3ccccc3c2)n2ncnc2n1,16.7
3,O=C1CC(NCc2ccc3c(c2)OCO3)C(=O)N1Cc1ccc2c(c1)OCO2 (stereo not given),-14.2
4,Cc1cc(C)n(C2CCCCC2OC(=O)c2ccccc2)n1 (stereo not given),7.47
5,CC1(C)Cc2c(C#N)c(SCC(=O)c3ccccc3)nc(N3CCOCC3)c2CS1,-7.36
6,Cc1c(O)c(CN2CCCC2)cc2c1oc(=O)c1ccccc12,4.42
7,COc1ccc(N2CCN(c3oc(COc4ccc(Cl)cc4)nc3C#N)CC2)cc1,-27.6
8,CCCCNC(=O)c1c(N)n(/N=C/c2cccnc2)c2nc3ccccc3nc12,-12
9,COc1ccc(/C=C/C2=NC(=C\N(C)C)/C(=O)O2)cc1,-4.1
10,CCN(CC)c1nc(-c2cccc(OC)c2O)nc2ccccc12,-20.9
11,CC1(C)Cc2nc(NCCCO)c(C#N)cc2CO1,-6.96
12,CCOC(=O)c1[nH]c2cc(OC)c(OC)cc2c1NC(=O)C(C)N1CCN(Cc2ccccc2)CC1 (stereo not given),-21.5
13,CC1(C)CC(=O)C(C=NCCN2CCN(CCc3ccccc3)CC2)=C(O)C1,2.91
14,COc1ccc2c(c1OC)C(=O)N1c3ccccc3C(=O)N(c3ccccc3)C21 (stereo not given),-9.35
15,Cc1ccc(S(=O)(=O)c2cc3c(=O)n4cccc(C)c4nc3n(CC3CCCO3)c2=N)cc1 (stereo not given),2.16
16,Cn1c(OCc2ccco2)nc2c1c(=O)n(Cc1ccc(Cl)c(Cl)c1)c(=O)n2C,-3.54
17,Cc1cccc(C)c1OCC(O)CNS(=O)(=O)c1ccccc1C(=O)N1CCCCC1 (stereo not given),-10.2
18,Cc1nc(N2CCN(C(=O)c3ccc(Cl)cc3)CC2)c(C#N)c2c1COC(C)(C)C2,-10
19,C(=N\n1cnnc1)/c1ccccn1,1.5
20,Cc1nn2cnc3sc4c(c3c2nc1=O)CCCC4,10.1

row,SMILES,"activity change, negative = inhibition [%]"
1,Cc1c(CCC#N)c(N2CCN(C3CCCCC3)CC2)n2c(nc3ccccc32)c1C#N,-16.9
2,CC(C)(C)c1ccc(C(=O)C=[N+]=[N-])cc1,0.479
3,CCCCNC(=O)C(C#N)c1nc2ccccc2nc1N1CCN(Cc2ccc3c(c2)OCO3)CC1 (stereo not given),-18.8
4,CC(C)C(=O)N1CCN(c2nc(-c3ccccc3)c3c(c2C#N)CC(C)(C)OC3)CC1,-2.44
5,COc1ccc2c(c1OC)C(=O)N1c3ccccc3C(=O)N(c3ccccc3F)C21 (stereo not given),-4.99
6,CCCc1nc(N2CCCC2)c(C#N)c2c1CCCC2,-2.98
7,C=C(C)CSc1nnc2n(C)c(=O)c3c4c(sc3n12)CCC4,-2.43
8,CCc1c(C)c2cc(Cl)c(O)c(CN3CCCCC3)c2oc1=O,3.67
9,COc1cc(/C=N/O)ccc1OCc1ccc(C(=O)O)cc1,-13.9
10,CCCCCNC(=O)C(C#N)c1nc2ccccc2nc1N1CC(C)OC(C)C1 (stereo not given),-18.2
11,CC(C)c1nc(NCC2CCCO2)c(C#N)c2c1COC(C)(C)C2 (stereo not given),-26.1
12,CC1CCN(c2[nH]c(=S)c(C#N)c3c2CCCC3)CC1,10.9
13,C=CCn1c(=O)c(C(=O)NCCN(CC)CC)c(O)c2ccccc21,14.7
14,CCOC(=O)c1ccc(N=CC2=C(O)CC(c3ccco3)CC2=O)cc1 (stereo not given),2.87
15,O=C(c1cccs1)N1CCC(N2CCN(c3ccccc3)CC2)CC1,9.88
16,Cc1ccc(OCC(=O)N2CCC(N3CCCCCC3)CC2)cc1,3.92
17,COC(=O)CC1=C(C(=O)OC)C(c2ccc3c(c2Cl)OCO3)C(C#N)=C(N)O1 (stereo not given),29.4
18,Cc1ccc(CNc2oc(COc3ccccc3Cl)nc2C#N)cc1,39.1
19,N#Cc1nc(COc2ccc(Br)cc2)oc1N1CCN(Cc2ccccc2)CC1,-15.5
20,COc1ccc(/C=N/n2cncn2)cc1CSc1ccccn1,-9.09

# Experiment: Stat Signaling Pathway (AID 446);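 note: ME-180 cervical cancer cells given 40 pM IL-6 alongside compound; SIE-controlled beta-lactamase reporter measured as 460/530 nm FRET emission ratio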
# Conditions: ME-180 (cervical carcinoma) SIE beta-lactamase reporter, IL-6 stimulated, 5 h; at 17.2 µM (top of the series) unless noted
# In short: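 FRET read-out (405 nm excitation, 460/530 nm emission) of a beta-lactamase reporter under a STAT-inducible element in ME-180 cervical carcinoma cells. Cells with compound receive 40 pM IL-6 for 5 h. Values are normalised to AC90 stimulation and AC90 JAK-inhibitor controls.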
row,SMILES,"activity, negative = inhibition [%]"
1,CC(C)OC(=O)c1nn2c(C(F)(F)F)cc(-c3ccc(Br)o3)nc2c1Br,8.51
2,Cc1cc(Nc2ccc3ccccc3c2)n2ncnc2n1,-6.76
3,O=C1CC(NCc2ccc3c(c2)OCO3)C(=O)N1Cc1ccc2c(c1)OCO2 (stereo not given),-1.08
4,Cc1cc(C)n(C2CCCCC2OC(=O)c2ccccc2)n1 (stereo not given),3.83
5,CC1(C)Cc2c(C#N)c(SCC(=O)c3ccccc3)nc(N3CCOCC3)c2CS1,0.377
6,Cc1c(O)c(CN2CCCC2)cc2c1oc(=O)c1ccccc12,-9.48
7,COc1ccc(N2CCN(c3oc(COc4ccc(Cl)cc4)nc3C#N)CC2)cc1,11.6
8,CCCCNC(=O)c1c(N)n(/N=C/c2cccnc2)c2nc3ccccc3nc12,16.8
9,COc1ccc(/C=C/C2=NC(=C\N(C)C)/C(=O)O2)cc1,-0.663
10,CCN(CC)c1nc(-c2cccc(OC)c2O)nc2ccccc12,-20
11,CC1(C)Cc2nc(NCCCO)c(C#N)cc2CO1,7.31
12,CCOC(=O)c1[nH]c2cc(OC)c(OC)cc2c1NC(=O)C(C)N1CCN(Cc2ccccc2)CC1 (stereo not given),-4.92
13,CC1(C)CC(=O)C(C=NCCN2CCN(CCc3ccccc3)CC2)=C(O)C1,-3.07
14,COc1ccc2c(c1OC)C(=O)N1c3ccccc3C(=O)N(c3ccccc3)C21 (stereo not given),0.163
15,Cc1ccc(S(=O)(=O)c2cc3c(=O)n4cccc(C)c4nc3n(CC3CCCO3)c2=N)cc1 (stereo not given),2.48
16,Cn1c(OCc2ccco2)nc2c1c(=O)n(Cc1ccc(Cl)c(Cl)c1)c(=O)n2C,0.615
17,Cc1cccc(C)c1OCC(O)CNS(=O)(=O)c1ccccc1C(=O)N1CCCCC1 (stereo not given),-0.145
18,Cc1nc(N2CCN(C(=O)c3ccc(Cl)cc3)CC2)c(C#N)c2c1COC(C)(C)C2,-17.4
19,C(=N\n1cnnc1)/c1ccccn1,7.02
20,Cc1nn2cnc3sc4c(c3c2nc1=O)CCCC4,-8.12

row,SMILES,"activity, negative = inhibition [%]"
1,Cc1c(CCC#N)c(N2CCN(C3CCCCC3)CC2)n2c(nc3ccccc32)c1C#N,9.87
2,CC(C)(C)c1ccc(C(=O)C=[N+]=[N-])cc1,4.94
3,CCCCNC(=O)C(C#N)c1nc2ccccc2nc1N1CCN(Cc2ccc3c(c2)OCO3)CC1 (stereo not given),-8.12
4,CC(C)C(=O)N1CCN(c2nc(-c3ccccc3)c3c(c2C#N)CC(C)(C)OC3)CC1,9.79
5,COc1ccc2c(c1OC)C(=O)N1c3ccccc3C(=O)N(c3ccccc3F)C21 (stereo not given),-18.4
6,CCCc1nc(N2CCCC2)c(C#N)c2c1CCCC2,10.3
7,C=C(C)CSc1nnc2n(C)c(=O)c3c4c(sc3n12)CCC4,2.61
8,CCc1c(C)c2cc(Cl)c(O)c(CN3CCCCC3)c2oc1=O,11.7
9,COc1cc(/C=N/O)ccc1OCc1ccc(C(=O)O)cc1,-11.7
10,CCCCCNC(=O)C(C#N)c1nc2ccccc2nc1N1CC(C)OC(C)C1 (stereo not given),-11.4
11,CC(C)c1nc(NCC2CCCO2)c(C#N)c2c1COC(C)(C)C2 (stereo not given),-3.72
12,CC1CCN(c2[nH]c(=S)c(C#N)c3c2CCCC3)CC1,-15.1
13,C=CCn1c(=O)c(C(=O)NCCN(CC)CC)c(O)c2ccccc21,8.32
14,CCOC(=O)c1ccc(N=CC2=C(O)CC(c3ccco3)CC2=O)cc1 (stereo not given),-4
15,O=C(c1cccs1)N1CCC(N2CCN(c3ccccc3)CC2)CC1,-2.08
16,Cc1ccc(OCC(=O)N2CCC(N3CCCCCC3)CC2)cc1,17.9
17,COC(=O)CC1=C(C(=O)OC)C(c2ccc3c(c2Cl)OCO3)C(C#N)=C(N)O1 (stereo not given),14.3
18,Cc1ccc(CNc2oc(COc3ccccc3Cl)nc2C#N)cc1,-8.99
19,N#Cc1nc(COc2ccc(Br)cc2)oc1N1CCN(Cc2ccccc2)CC1,8.74
20,COc1ccc(/C=N/n2cncn2)cc1CSc1ccccn1,10.6
